# Test results as given in PubChem BioAssay (NCATS).
# Values joined by “and” are separate entries in the source; they are usually repeats but may differ in a detail not shown here. Equal entries are not always repeated. Inconclusive results are not listed. A call without a number means that no potency is given here. Active and inactive are the calls of the source. Unless noted, calls come from the whole dose curve; as a rule, active = well fitted curve in the direction sought with a large enough effect; inconclusive = small, poorly fitted or top-dose-only effect, or another doubt; inactive = no such curve, though single readings can be large; an effect the other way counts as inactive or inconclusive.
# What was measured:
# [1] = target: Glucocorticoid receptor (Homo sapiens) (UniProt P04150); assay: GR-GFP Redistribution (AID 450;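 active = compounds whose dose series gives a full or clear partial fitted curve of increased nuclear translocation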; note: potency is the fitted concentration of half-maximal effect); conditions: U2OS GR-GFP nuclear translocation, laser cytometry, 2 h
# Sequence of Glucocorticoid receptor (Homo sapiens) (P04150 whole entry, looked up, the tested form may be a part): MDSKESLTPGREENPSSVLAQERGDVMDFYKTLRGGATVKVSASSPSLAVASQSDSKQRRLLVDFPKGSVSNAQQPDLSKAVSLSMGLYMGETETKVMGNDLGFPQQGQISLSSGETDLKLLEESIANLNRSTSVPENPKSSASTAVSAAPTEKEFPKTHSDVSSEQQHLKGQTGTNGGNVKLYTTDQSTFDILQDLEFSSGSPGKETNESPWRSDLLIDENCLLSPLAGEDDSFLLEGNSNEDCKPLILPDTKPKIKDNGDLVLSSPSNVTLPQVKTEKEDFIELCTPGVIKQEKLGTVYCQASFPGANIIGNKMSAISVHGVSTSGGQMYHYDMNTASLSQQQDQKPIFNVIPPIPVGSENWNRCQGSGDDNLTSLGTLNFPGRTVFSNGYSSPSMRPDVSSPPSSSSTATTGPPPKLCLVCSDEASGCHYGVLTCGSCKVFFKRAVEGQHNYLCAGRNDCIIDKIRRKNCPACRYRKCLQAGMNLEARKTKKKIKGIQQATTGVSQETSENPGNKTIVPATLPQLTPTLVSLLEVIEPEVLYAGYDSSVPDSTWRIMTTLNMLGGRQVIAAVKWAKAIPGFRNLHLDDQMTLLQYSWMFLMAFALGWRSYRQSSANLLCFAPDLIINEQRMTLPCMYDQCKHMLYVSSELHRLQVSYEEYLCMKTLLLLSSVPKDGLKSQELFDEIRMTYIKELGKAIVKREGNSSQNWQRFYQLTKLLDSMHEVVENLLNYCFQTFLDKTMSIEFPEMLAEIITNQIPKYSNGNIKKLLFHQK
# [2] = target: Glucocorticoid receptor (Homo sapiens) (UniProt P04150); assay: GR-EFC Redistribution (AID 451; calls by dose curve; note: potency is the fitted concentration of half-maximal effect); conditions: CHO-K1 GR-EFC translocation, beta-gal luminescence, 2 h
# Method in brief: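 Translocation of GR-ED fusion to nuclear EA restores b-gal, read by luminescence after 1 h room-temperature detection. Engineered CHO-K1 biosensor cells, 1,000/well, exposed 2 h at 37 C to titrations up to 46 uM final.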
# [3] = target: Mitogen-activated protein kinase 10 (Mus musculus) (UniProt Q61831); assay: JNK3 AlphaScreen Assay (AID 530; active = well fitted curve in either direction with a large enough effect, not every such curve was filed as active;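 note: kinase came from lysate of stimulated human HepG2 cells; signal reports phosphorylation of biotinylated GST-cJun 1-79 at Ser73 with 10 µM ATP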)
# Method in brief: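 qHTS titrations with 15 min compound pre-incubation before adding ATP (10 uM final). Read-out: AlphaScreen of Ser73-phosphorylated biotin-GST-cJun using HepG2 lysate JNK3 activated by IL-1β and TNFα.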
# [4] = target: Cytochrome P450 3A4 (Homo sapiens) (UniProt P08684); assay: qHTS Assay for Inhibitors and Substrates of Cytochrome P450 3A4 (AID 884); note: nearly all actives have a fitted effect of over 50% in size; note: potency is the fitted concentration of half-maximal effect
# Sequence of Cytochrome P450 3A4 (Homo sapiens) (P08684 whole entry, looked up): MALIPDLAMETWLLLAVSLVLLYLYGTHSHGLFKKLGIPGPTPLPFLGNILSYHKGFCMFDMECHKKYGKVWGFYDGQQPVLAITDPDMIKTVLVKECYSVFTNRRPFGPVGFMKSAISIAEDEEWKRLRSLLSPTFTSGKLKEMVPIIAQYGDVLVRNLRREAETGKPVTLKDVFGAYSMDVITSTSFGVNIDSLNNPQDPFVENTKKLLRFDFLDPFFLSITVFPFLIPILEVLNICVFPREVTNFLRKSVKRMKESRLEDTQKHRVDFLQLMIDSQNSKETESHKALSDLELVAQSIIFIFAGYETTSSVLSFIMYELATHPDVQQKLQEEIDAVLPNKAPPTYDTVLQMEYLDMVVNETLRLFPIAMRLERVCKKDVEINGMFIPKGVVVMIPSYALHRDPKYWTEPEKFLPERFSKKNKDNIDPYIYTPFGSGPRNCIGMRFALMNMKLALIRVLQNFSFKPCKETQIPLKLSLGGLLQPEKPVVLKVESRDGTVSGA
# Method in brief: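 Luminescent readout of luciferin produced by CYP3A4 (20 nM) dealkylation of Luciferin-PPXE, 25 uM (its KM). NADPH-driven reaction ran 60 min at RT after 10 min compound preincubation; data scaled to 57 uM ketoconazole as 100% inhibition.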
# [5] = target: Ubiquitin carboxyl-terminal hydrolase 1 (Homo sapiens) (UniProt O94782); assay: Inhibitors of USP1/UAF1: Pilot qHTS (AID 504865);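 note: rhodamine fluorescence freed from ubiquitin-rhodamine substrate followed over time; top concentration of the series differs between compounds; nearly all actives have a fitted effect of over 35% in size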
# Sequence of Ubiquitin carboxyl-terminal hydrolase 1 (Homo sapiens) (O94782 whole entry, looked up): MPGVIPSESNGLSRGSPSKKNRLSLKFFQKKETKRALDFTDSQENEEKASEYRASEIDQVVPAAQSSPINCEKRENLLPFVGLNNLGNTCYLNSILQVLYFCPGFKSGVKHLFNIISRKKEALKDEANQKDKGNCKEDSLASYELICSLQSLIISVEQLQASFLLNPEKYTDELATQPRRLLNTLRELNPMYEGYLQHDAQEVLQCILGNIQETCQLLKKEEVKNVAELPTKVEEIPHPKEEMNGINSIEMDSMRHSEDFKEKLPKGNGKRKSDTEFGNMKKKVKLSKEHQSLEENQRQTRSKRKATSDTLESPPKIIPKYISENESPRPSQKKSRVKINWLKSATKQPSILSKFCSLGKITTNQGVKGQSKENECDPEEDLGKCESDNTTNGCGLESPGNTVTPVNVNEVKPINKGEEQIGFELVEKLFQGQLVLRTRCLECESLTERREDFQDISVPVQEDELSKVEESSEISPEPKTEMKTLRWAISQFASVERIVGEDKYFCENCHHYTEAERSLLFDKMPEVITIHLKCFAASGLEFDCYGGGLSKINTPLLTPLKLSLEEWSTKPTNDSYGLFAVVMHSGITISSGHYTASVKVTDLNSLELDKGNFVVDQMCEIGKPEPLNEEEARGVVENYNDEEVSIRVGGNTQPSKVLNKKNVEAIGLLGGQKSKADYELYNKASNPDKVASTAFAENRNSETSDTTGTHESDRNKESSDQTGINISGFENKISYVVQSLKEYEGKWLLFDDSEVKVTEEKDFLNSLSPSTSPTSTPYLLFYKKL
# Method in brief: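 Kinetic fluorescence assay: 1nM USP1/UAF1, 15 min compound preincubation, then 150nM Ub-Rho; 480/540 nm.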
# [6] = target: DNA dC->dU-editing enzyme APOBEC-3G (Homo sapiens) (UniProt Q9HC16); assay: qHTS for inhibitors of Vif-A3G interactions: Validation (AID 588379)
# Sequence of DNA dC->dU-editing enzyme APOBEC-3G (Homo sapiens) (Q9HC16 whole entry, looked up): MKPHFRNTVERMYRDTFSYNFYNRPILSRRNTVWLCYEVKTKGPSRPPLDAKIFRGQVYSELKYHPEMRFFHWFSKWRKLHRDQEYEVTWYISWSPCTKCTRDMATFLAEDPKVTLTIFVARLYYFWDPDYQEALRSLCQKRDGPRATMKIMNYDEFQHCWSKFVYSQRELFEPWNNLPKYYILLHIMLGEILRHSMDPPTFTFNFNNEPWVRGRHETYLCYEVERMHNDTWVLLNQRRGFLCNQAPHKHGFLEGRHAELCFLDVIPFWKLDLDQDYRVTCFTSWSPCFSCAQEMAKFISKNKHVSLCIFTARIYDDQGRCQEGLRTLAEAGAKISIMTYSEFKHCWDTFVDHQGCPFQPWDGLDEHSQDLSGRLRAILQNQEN
# Method in brief: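 Yellow fluorescence (Ex 488, Em 500-530) of Vif-coexpressing HeLa A3G-eYFP cells, scanned by Acumen cytometer, reports blocked A3G degradation. Cells plated at 700/well overnight at 37 deg C before compound addition, then a further overnight compound incubation at 37 deg C.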
# [7] = test system: Zika virus NS2B-NS3 protease; assay: Primary screen GU AMC qHTS for Zika virus inhibitors (AID 1347154); note: nearly all actives have a fitted effect of over 70% in size
# Method in brief: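 Fluorogenic AMC-substrate cleavage by noncovalent NS2B-NS3 protease complex (25 nM, pH 8.0 Tris buffer with Tween 20) followed for 15 minutes at room temperature (~20% conversion). Percent inhibition from ex340/em450 signal change, fitted by 4-parameter Hill equation.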
# [8] = Primary qHTS for small molecule stabilizers of the endoplasmic reticulum resident proteome: Secreted ER Calcium Modulated Protein (SERCaMP) assay (AID 1508630)
# Method in brief: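 The SH-SY5Y reporter protocol was run at 3 concentrations up to 38.3 uM (primary) or 11 concentrations (follow-up): 16 h compound, 100 nM thapsigargin for 4 h, then extracellular luciferase luminescence.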
# [9] = target: Cytochrome P450 3A4 (Homo sapiens) (UniProt P08684); assay: qHTS Assay for Activators of Cytochrome P450 3A4 (AID 885); note: nearly all actives have a fitted effect of over 65% in size
# Method in brief: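 CYP3A4 activity: Luciferin-PPXE O-dealkylation, 25uM substrate, 200mM KPO4, RT throughout. Read-out is luciferase luminescence; higher values reflect activation.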
# [10] = target: Cytochrome P450 2C19 (Homo sapiens) (UniProt P33261); assay: qHTS Assay for Inhibitors and Substrates of Cytochrome P450 2C19 (AID 899); note: potency is the fitted concentration of half-maximal effect; nearly all actives have a fitted effect of over 60% in size
# Method in brief: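 Reactions contain 5nM enzyme, 10uM Luciferin-H EGE (KM) and 50mM KPO4; compound preincubates 10 min at 37C, NADPH regeneration starts turnover for 60 min. Luminescence after detection reagent gives activity.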
# [11] = AP1 Signaling Pathway (AID 357; active = well fitted curve in either direction with a large enough effect, not every such curve was filed as active;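 note: ME-180 reporter cells stimulated with EGF at its EC50 level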); conditions: ME-180 AP-1-bla reporter, EGF-induced, beta-lactamase ratio, 5 h; at 38 µM (top of the series)
# Method in brief: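 Titration-series screen for positive or negative modulators of EC50 EGF-induced signaling in ME-180 cells carrying an AP-1-driven beta-lactamase reporter. After 5 hours at 37 degrees Celsius, CCF4 460nm/530nm emission ratio gave %Activity; AC50 values derived.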
# [12] = target: Cytochrome P450 1A2 (Homo sapiens) (UniProt P05177); assay: p450-cyp1a2 (AID 410; calls by dose curve)
# Method in brief: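 Luminescent demethylation readout: Luciferin-ME (100uM, equal to Km) turned over by 20nM CYP1A2 for 60 min at room temperature after NADPH regeneration addition, following 10 min compound preincubation. Normalization used 57 uM furafylline as full inhibition.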
# [13] = NFAT Signaling Pathway (AID 444; active = well fitted curve in either direction with a large enough effect, not every such curve was filed as active;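 note: carbachol stimulus at about its EC50 of 1 µM final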); conditions: Jurkat NFAT-bla M1, carbachol, beta-lactamase ratio, 5 h; at 38 µM (top of the series)
# Method in brief: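 Read-out: CCF4 FRET ratio (460 nm/530 nm) after 1 h RT dye loading, used for %activity and AC50 from titration series. Cells: Jurkat NFAT-β-lactamase/M1 line, treated with compound plus 1 uM carbachol for 5 h, 37 °C.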
# [14] = Stat Signaling Pathway (AID 446; active = well fitted curve in either direction with a large enough effect, not every such curve was filed as active;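 note: ME-180 cervical cancer cells given 40 pM IL-6 alongside compound; SIE-controlled beta-lactamase reporter measured as 460/530 nm FRET emission ratio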); conditions: ME-180 (cervical carcinoma) SIE beta-lactamase reporter, IL-6 stimulated, 5 h
# Method in brief: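 Compound effects on IL-6-induced STAT reporter activity were measured in ME-180 cells. After overnight culture, cells were co-treated with 40 pM IL-6 for 5 hrs before beta-lactamase substrate loading at room temperature.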
# [15] = target: 3',5'-cyclic-AMP phosphodiesterase 4B (Homo sapiens) (UniProt Q07343); assay: qHTS Assay for Inhibitors of PDE-IV (AID 607; active = well fitted activation curve with a large enough effect in the main read-out, with a control signal flat, not every such curve was filed as active)
# Sequence of 3',5'-cyclic-AMP phosphodiesterase 4B (Homo sapiens) (Q07343 whole entry, looked up): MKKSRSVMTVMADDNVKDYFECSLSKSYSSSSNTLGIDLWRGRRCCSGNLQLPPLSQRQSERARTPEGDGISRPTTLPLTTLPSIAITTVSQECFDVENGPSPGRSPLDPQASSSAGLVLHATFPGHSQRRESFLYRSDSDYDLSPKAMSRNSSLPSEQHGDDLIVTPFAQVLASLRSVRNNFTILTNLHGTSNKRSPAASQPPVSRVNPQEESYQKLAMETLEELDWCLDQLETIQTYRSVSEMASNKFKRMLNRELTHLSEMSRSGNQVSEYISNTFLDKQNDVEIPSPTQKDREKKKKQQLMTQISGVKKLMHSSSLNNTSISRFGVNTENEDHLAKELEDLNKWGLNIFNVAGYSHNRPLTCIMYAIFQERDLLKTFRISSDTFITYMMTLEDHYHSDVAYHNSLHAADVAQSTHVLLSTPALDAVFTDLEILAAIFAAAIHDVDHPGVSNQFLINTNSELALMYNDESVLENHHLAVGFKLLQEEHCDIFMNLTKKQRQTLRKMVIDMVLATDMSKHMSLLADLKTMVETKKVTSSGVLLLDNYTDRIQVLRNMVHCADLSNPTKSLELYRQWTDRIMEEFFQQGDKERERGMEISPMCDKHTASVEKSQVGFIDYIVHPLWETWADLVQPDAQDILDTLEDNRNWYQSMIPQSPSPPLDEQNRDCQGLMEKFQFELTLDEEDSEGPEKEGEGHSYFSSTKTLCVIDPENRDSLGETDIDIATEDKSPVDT
# Method in brief: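 ACTOne HEK293 cells carry a modified cAMP-gated CNG channel and express endogenous PDE4; plated 1000 cells/well, compounds up to 22.9 uM final. Membrane-potential dye fluorescence (ex 535/em 590) was read; parental cells received 10 uM forskolin + 100 uM RO 20-1724.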
# [16] = target: Guanine nucleotide-binding protein G(i) subunit alpha-1 (Homo sapiens) (UniProt P63096); assay: qHTS Assay for Inhibitors of RGS12 GoLoco Motif Activity (Green Fluorophore) (AID 879);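 note: negative values mean loss of peptide binding seen as reduced polarization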
# Sequence of Guanine nucleotide-binding protein G(i) subunit alpha-1 (Homo sapiens) (P63096 whole entry, looked up): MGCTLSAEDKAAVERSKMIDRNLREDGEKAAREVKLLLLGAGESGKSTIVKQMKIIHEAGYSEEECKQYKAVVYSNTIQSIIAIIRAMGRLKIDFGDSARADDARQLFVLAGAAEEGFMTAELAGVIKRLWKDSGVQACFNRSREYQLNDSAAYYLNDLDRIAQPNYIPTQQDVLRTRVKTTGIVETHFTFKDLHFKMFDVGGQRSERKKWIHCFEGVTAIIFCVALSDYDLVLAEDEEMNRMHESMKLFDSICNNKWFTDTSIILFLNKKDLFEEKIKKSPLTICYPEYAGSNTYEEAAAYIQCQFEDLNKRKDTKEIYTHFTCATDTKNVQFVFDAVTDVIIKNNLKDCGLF
# Method in brief: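 A drop in FITC polarization marked displacement of the FITC-tagged RGS12 GoLoco peptide (10 nM) from Gαi1 (50 nM). Compounds were incubated 10 min at room temperature in Tris pH 7.5 buffer containing 150 mM NaCl, 0.1 mM GDP and 0.05% NP40; unlabeled peptide titration served as control.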
# [17] = Confirmation and Secondary Assay for Modulators of Hemoglobin Beta Chain Splicing at IVS2 654 locus (AID 910);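 note: HeLa cells stably carrying EGFP split by mutant beta-globin IVS2-654 intron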
# Method in brief: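 Readout: per-well total peak green fluorescence (488 nm ex, 500–520 nm em) from objects 5–250 µm, reflecting correct splicing of an EGFP-654 reporter. Compounds were applied for 2 days at 37 °C to overnight-plated HeLa EGFP-654 cells; controls were DMSO and 500 nM IVS2-654 PNA.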
# [18] = Confirmation and Secondary Assay for Modulators of Hemoglobin Beta Chain Splicing at IVS2 705 locus (AID 930);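 note: HeLa cells stably expressing the EGFP-705 splicing reporter; GFP fluorescence per well restored by corrected splicing of the IVS2-705 intron in EGFP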
# Method in brief: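 Read-out: total peak GFP fluorescence per well (488 nm excitation, 500-520 nm emission) by laser-scanning cytometry. Cells: HeLa EGFP-705 splicing reporter, 2 days compound exposure in Optimem/2% FCS.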
# [19] = target: Muscarinic acetylcholine receptor M1 (Rattus norvegicus) (UniProt P08482); assay: qHTS Assay for Antagonists of Acetylcholine Muscarinic M1 Receptor: Kinetic Measurement of Intracellular Calcium Response (AID 943); note: nearly all actives have a fitted effect of over 75% in size; note: potency is the fitted concentration of half-maximal effect;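 for activity change, negative = inhibition: Fluo-4 calcium signal as peak divided by basal fluorescence over 4 min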
# Sequence of Muscarinic acetylcholine receptor M1 (Rattus norvegicus) (P08482 whole entry, looked up): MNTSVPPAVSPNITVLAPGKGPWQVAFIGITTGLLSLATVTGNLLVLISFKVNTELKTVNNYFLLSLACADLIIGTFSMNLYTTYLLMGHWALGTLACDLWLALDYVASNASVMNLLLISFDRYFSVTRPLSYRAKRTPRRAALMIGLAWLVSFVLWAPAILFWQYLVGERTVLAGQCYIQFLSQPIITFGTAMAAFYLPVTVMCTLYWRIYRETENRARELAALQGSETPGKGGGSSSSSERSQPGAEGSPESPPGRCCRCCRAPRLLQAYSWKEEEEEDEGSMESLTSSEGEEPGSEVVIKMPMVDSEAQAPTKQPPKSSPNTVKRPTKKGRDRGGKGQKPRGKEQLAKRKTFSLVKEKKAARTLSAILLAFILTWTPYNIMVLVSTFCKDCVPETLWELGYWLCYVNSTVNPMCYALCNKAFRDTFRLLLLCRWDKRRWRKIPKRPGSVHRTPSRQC
# Method in brief: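 Antagonism measured as reduction of carbachol-evoked (EC80, 100 nM final) calcium flux in rat M1-CHO cells after 10 min compound exposure. Fluo-4 signal read kinetically; ratio of maximal to basal fluorescence.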
# [20] = target: Muscarinic acetylcholine receptor M1 (Rattus norvegicus) (UniProt P08482); assay: qHTS Assay for Antagonists of Acetylcholine Muscarinic M1 Receptor: Measurement of IP-One Response (AID 944); note: nearly all actives have a fitted effect of over 75% in size
# Method in brief: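 IP1 accumulation measured via TR-FRET between d2-IP1 and Eu-cryptate anti-IP1 antibody after carbachol (200 nM, EC80) stimulation for 30 min; rat M1-transfected CHO cells received compound 10 min before agonist.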
# [21] = target: Pyruvate kinase (Leishmania mexicana) (UniProt Q27686); assay: qHTS Validation Assay for Inhibitors of Leishmania Mexicana Pyruvate Kinase (AID 945)
# Method in brief: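 Luminescent ATP detection (PKLight) after a 1 h room-temperature reaction of 0.2 nM LmPYK E451W mutant with 0.5 mM PEP and 0.1 mM ADP at pH 7.2. Activity is normalized to DMSO-only control wells.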
# [22] = target: Pyruvate kinase PKM (Homo sapiens) (UniProt P14618); assay: qHTS Assay for Activators of Human Muscle Pyruvate Kinase (AID 954; active = well fitted curve in the direction sought with a large enough effect, not every such curve was filed as active)
# Sequence of Pyruvate kinase PKM (Homo sapiens) (P14618 whole entry, looked up): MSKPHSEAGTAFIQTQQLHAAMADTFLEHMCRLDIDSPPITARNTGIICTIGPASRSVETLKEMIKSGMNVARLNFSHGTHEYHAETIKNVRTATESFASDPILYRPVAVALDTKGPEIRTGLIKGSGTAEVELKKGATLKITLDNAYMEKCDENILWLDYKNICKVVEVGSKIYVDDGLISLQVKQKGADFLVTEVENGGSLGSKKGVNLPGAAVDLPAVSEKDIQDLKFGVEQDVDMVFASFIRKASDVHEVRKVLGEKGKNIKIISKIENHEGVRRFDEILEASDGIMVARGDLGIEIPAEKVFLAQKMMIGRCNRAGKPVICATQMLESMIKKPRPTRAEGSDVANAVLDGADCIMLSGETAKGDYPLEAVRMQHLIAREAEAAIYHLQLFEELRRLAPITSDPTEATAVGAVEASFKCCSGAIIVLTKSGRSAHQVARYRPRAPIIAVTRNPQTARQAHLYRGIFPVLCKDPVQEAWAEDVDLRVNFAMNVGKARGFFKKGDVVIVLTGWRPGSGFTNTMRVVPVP
# Method in brief: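 A coupled luminescent readout tracked ATP made from ADP by purified PKM2. Final conditions included 0.1 nM enzyme, PEP and ADP at 0.5 and 0.1 mM, pH 7.2 imidazole buffer with BSA, and a one-hour room-temperature reaction.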
# [23] = target: Alpha-galactosidase A (Homo sapiens) (UniProt P06280); assay: Counterscreen for Glucocerebrosidase Inhibitors: qHTS Assay for Human alpha-Galactosidase at pH 4.5 (AID 992)
# Sequence of Alpha-galactosidase A (Homo sapiens) (P06280 whole entry, looked up): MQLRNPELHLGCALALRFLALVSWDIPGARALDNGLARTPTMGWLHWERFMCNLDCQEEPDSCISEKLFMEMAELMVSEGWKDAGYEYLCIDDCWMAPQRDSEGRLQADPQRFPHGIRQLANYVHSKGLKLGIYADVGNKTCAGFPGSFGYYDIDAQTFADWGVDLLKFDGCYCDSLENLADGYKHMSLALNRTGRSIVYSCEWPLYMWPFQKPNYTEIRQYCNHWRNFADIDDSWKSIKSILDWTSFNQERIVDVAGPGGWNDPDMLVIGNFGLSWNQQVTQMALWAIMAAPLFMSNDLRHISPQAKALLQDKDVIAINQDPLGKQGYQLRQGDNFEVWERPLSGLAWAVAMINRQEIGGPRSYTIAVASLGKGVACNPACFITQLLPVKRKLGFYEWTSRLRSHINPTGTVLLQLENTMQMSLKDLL
# Method in brief: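 Citrate buffer pH 4.5, Tween-20 0.005%. Enzyme 2 nM, substrate 80 uM, 20 min RT. Stop pH 10. Fluorescence Ex 365/Em 440. AC50 by Hill fit.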
# [24] = target: alpha-glucosidase (Oryza sativa, rice) (UniProt Q653V4); assay: Counterscreen for Glucocerebrosidase Inhibitors: qHTS Assay for Rice alpha-Glucosidase at pH 5.0 (AID 997)
# Method in brief: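 Endpoint fluorogenic assay at pH 5.0: compounds (0.7 nM to 77 uM) titrated against 4 nM rice enzyme and 400 uM 4-MU-alpha-glucoside for 20 min at room temperature; NaOH/glycine stop, read ex 365/em 440 nm, Hill-fitted AC50.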
# [25] = qHTS Assay for Lipid Storage Modulators (AID 1519; calls by dose curve); conditions: Drosophila S3 cells, BODIPY lipid droplet/cell ratio, laser cytometry, cells loaded with oleic acid
# Method in brief: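 Cells seeded at 5,000 per well were treated with compounds over a concentration series and loaded with oleic acid (400 uM, as added). Lipid droplet fluorescence (488 nm excitation, 500-530 nm channel) was read by laser-scanning cytometry and normalized to 20 uM Triacsin C.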
# [26] = measured here: cell count channel max response
# [27] = measured here: lipid channel max response
compound,measurement,setting,value
NC1(C(=O)O)CC(C(=O)O)C1 (configuration not stated),Potency,[1],> 46 µM (inactive)
same,Potency,[2],> 46 µM (inactive)
same,Potency,[3],inactive
same,Potency,[4],inactive
same,Potency,[5],inactive
same,Potency,[6],inactive
same,Potency,[7],inactive
same,Potency,[8],inactive
CN1CCc2cc3c(cc2[C@@H]1[C@@H]1C(=O)Oc2c1ccc1c2OCO1)OCO3,Potency,[1],> 46 µM (inactive)
same,Potency,[2],> 46 µM (inactive)
same,Potency,[3],inactive
same,Potency,[4],1.26 µM (active)
same,Potency,[9],inactive
same,Potency,[10],0.02 µM (active)
same,Potency,[6],inactive
same,Potency,[7],inactive
same,Potency,[8],inactive
CC(=O)N[C@@H](C(=O)O)C(C)(C)SN=O,"activity change, negative = inhibition",[11],-1.8% (inactive)
same,Potency,[12],inactive
same,"activity change, negative = inhibition",[13],9.84% (inactive)
same,"activity, negative = inhibition",[14]; at 38 µM (top of the series),2.94% (inactive)
same,Potency,[1],> 46 µM (inactive)
same,Potency,[2],> 46 µM (inactive)
same,Potency,[3],inactive
same,Potency,[15],inactive
same,outcome,[16],inactive
same,outcome,[17],inactive
same,outcome,[18],inactive
same,Potency,[19],inactive
same,Potency,[20],inactive
same,Potency,[21],inactive
same,outcome,[22],inactive
same,outcome,[23],inactive
same,outcome,[24],inactive
same,"activity change, negative = inhibition",[25]; at 57.5 µM (top of the series),9.07% (inactive)
same,max response,[25]; [26],15.4%
same,max response,[25]; [27],28.4%
same,Potency,[6],inactive
same,Potency,[7],inactive
COc1cc(C=O)c([N+](=O)[O-])cc1OC,Potency,[9],inactive
same,Potency,[7],inactive
same,Potency,[8],inactive
COc1ccc2[nH]cc(CC(N)C(=O)O)c2c1 (configuration not stated),Potency,[9],inactive
same,Potency,[5],inactive
same,Potency,[6],inactive
same,Potency,[7],inactive
same,Potency,[8],inactive
CCN(CC)c1ncnc2c1ncn2[C@@H]1O[C@@H](COP(=O)(O)OP(=O)(O)C(Br)(Br)P(=O)(O)O)[C@H](O)[C@H]1O,Potency,[5],inactive
same,Potency,[6],inactive
same,Potency,[7],inactive
same,Potency,[8],inactive
NCCCCCCNS(=O)(=O)c1ccc2c(Cl)cccc2c1,Potency,[2],> 46 µM (inactive)
same,Potency,[3],inactive
same,Potency,[6],inactive
same,Potency,[7],inactive
same,Potency,[8],inactive
Cc1ccc(/C(=C/CN2CCCC2)c2ccccn2)cc1,"activity, negative = inhibition",[14]; at 17.2 µM (top of the series),6.54% (inactive)
same,"activity, negative = inhibition",[14]; at 38 µM (top of the series),-0.742% (inactive)
same,Potency,[3],inactive
same,Potency,[15],inactive
same,outcome,[16],inactive
same,Potency,[19],1.26 µM (active)
same,outcome,[22],inactive
same,outcome,[23],inactive
same,outcome,[24],inactive
same,"activity change, negative = inhibition",[25]; at 25.7 µM (top of the series),-1.93% (inactive)
same,"activity change, negative = inhibition",[25]; at 57.5 µM (top of the series),3.43% (inactive)
same,max response,[25]; [26],0.155% and 8.83%
same,max response,[25]; [27],-0.659% and 14%
same,Potency,[5],inactive
same,Potency,[6],inactive
same,Potency,[7],inactive
Nc1ncnc2c1ncn2[C@@H]1O[C@H](COP(=O)(O)OP(=O)(O)O)[C@@H](O)[C@H]1O,Potency,[4],inactive
same,Potency,[5],inactive
same,Potency,[6],inactive
same,Potency,[7],inactive
same,Potency,[8],inactive
